The target of test [1] is Bile acid receptor (Homo sapiens) (UniProt Q96RI1). Put plainly: ATG_IR1_CIS: Attagene CIS-FACTORIAL HepG2 Assay for human Nuclear Receptor Subfamily 1 Group H Member 4 (NR1H4), IR1 submotif (AID 2282946). The settings on record: IR1 reporter transcription, actives raise or lower the signal. The method in brief:
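HepG2 cells transiently transfected with multiple cis-promoter-driven reporter units to measure endogenous transcription factor activity; 24 h exposure. Reporter mRNA read by RT-PCR, FAM labelling, HpaI digestion and capillary electrophoresis. Bidirectional fit versus DMSO.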

Test [2] is described as follows: ATG_GRE_CIS: Attagene CIS-FACTORIAL HepG2 Assay for human Glucocorticoid Response Elements (GRE) (AID 2282947). The conditions noted are these: HepG2 GRE cis-reporter, Attagene multiplex mRNA; actives raise or lower the signal. In a few lines: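 Transiently transfected HepG2 cells carrying GRE cis-reporter units (endogenous TF activity) dosed 24 h; reporter mRNA quantified by RT-PCR, 6-FAM labelling, HpaI digestion and capillary electrophoresis. Bidirectional fit versus DMSO baseline.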

Test [3] can be described thus: ATG_ISRE_CIS: Attagene CIS-FACTORIAL HepG2 Assay for human Interferon Regulatory Factor 1 (IRF1) binding to an Interferon-Stimulated Response Element (ISRE) (AID 2282948). The settings on record: HepG2 ISRE cis-reporter (Attagene), mRNA transcription readout; actives raise or lower the signal. In a few lines: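 HepG2 cells transiently transfected with multiplexed cis-promoter reporter units; after 24 h compound exposure, reporter mRNA quantified by RT-PCR, FAM labelling, HpaI digestion and capillary electrophoresis. Bidirectional fit versus DMSO baseline.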

Test [4] is described as follows: ATG_M_32_CIS: Attagene CIS-FACTORIAL HepG2 Assay for M32 Transcription Factor (Internal Marker) (AID 2282949).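 Also: background control marker of the multiplexed CIS panel rather than a real target.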 The settings on record: HepG2 Attagene cis-factorial M32 reporter, mRNA; actives raise or lower the signal. The method in brief: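 Fluorescent capillary electrophoresis peaks of HpaI-digested, FAM-labelled RT-PCR reporter products give the signal. Source: transiently transfected human liver HepG2 cells, 24 h after chemical dosing; bidirectional fitting against DMSO.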

Test [5] in a line: ATG_M_06_CIS: Attagene CIS-FACTORIAL HepG2 Assay for M06 Transcription Factor (Internal Marker) (AID 2282950). The conditions noted are these: HepG2 Attagene CIS-FACTORIAL M06 internal marker reporter; actives raise or lower the signal. The method in brief: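 Measured 24 h post-dosing in transiently transfected HepG2 cells, this internal-marker endpoint reports reporter mRNA via RT-PCR with fluorescent primer extension and capillary electrophoresis. DMSO served as negative control and baseline for bidirectional fitting.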

For test [6], the target named is Hypoxia-inducible factor 1-alpha (Homo sapiens) (UniProt Q16665). Put plainly: ATG_HIF1a_CIS: Attagene CIS-FACTORIAL HepG2 Assay for human Hypoxia Inducible Factor 1 (HIF1A) (AID 2282951). The conditions noted are these: HepG2 Attagene cis-factorial HIF1a reporter transcription; actives raise or lower the signal. In a few lines: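 RT-PCR/capillary electrophoresis fluorescence readout of reporter transcripts from endogenous-TF-driven cis elements in transfected HepG2 cells, 24 h exposure; activity fitted in both directions against DMSO controls.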

For test [7], the target named is Hepatocyte nuclear factor 6 (Homo sapiens) (UniProt Q9UBC0). Put plainly: ATG_HNF6_CIS: Attagene CIS-FACTORIAL HepG2 Assay for human Hepatocyte Nuclear Factor 6 (HNF6) (AID 2282952). The settings on record: HepG2 Attagene cis-factorial HNF6 reporter transcription; actives raise or lower the signal. The method in brief: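 Reporter mRNA induction or loss in HepG2 after 24 h exposure; transient cis-MRTU transfection; fragments quantified by capillary electrophoresis; bidirectional analysis, DMSO as negative control.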

The target in test [8] is Heat shock factor protein 1 (Homo sapiens) (UniProt Q00613). Kind of test: ATG_HSE_CIS: Attagene CIS-FACTORIAL HepG2 Assay for human Heat Shock Transcription Factor 1 (HSE) (AID 2282953). The settings on record: HepG2 HSE cis-reporter, Attagene RNA transcription; actives raise or lower the signal. In a few lines:
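Reporter mRNA induction in HepG2 is measured 24 h after dosing, using transiently transfected multiplexed cis-regulated reporter units. Signal comes from capillary electrophoresis of labelled RT-PCR products, with DMSO as negative control.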

The nature of test [9]: ATG_MRE_CIS: Attagene CIS-FACTORIAL HepG2 Assay for human Metal Responsive Element (MRE) (AID 2282954). The settings on record: HepG2 MRE cis-reporter transcription, Attagene multiplex; actives raise or lower the signal. In a few lines: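 HepG2 cells transiently transfected with cis-element-driven reporter units; mRNA measured 24 h after dosing. Reporter transcripts quantified by RT-PCR, FAM labelling, HpaI digestion and capillary electrophoresis; bidirectional fit versus DMSO.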

Test [10] is described as follows: ATG_PBREM_CIS: Attagene CIS-FACTORIAL HepG2 Assay for human Phenobarbital-responsive Enhancer Module (PBREM) (AID 2282955). The conditions noted are these: HepG2 PBREM cis-reporter, Attagene multiplexed transcription; actives raise or lower the signal. The method in brief:
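Reporter mRNA read by RT-PCR, 6-FAM primer extension, HpaI digestion and capillary electrophoresis. Transfected HepG2 cells, 24 h compound exposure. Gain or loss of signal fitted bidirectionally relative to DMSO baseline.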

Where “and” joins values, the source holds several entries; their conditions need not be identical. Equal values may be shown once. More than one record can exist for a structure, and the calls need not agree. Calls of active or inactive are those of the source. The calls were made as follows: active = hit-call score of the fitted dose curve at least 0.9, where 1 is the maximum; inactive = score below 0.9.

Sequence of Hypoxia-inducible factor 1-alpha (Homo sapiens) (Q16665 whole entry, looked up): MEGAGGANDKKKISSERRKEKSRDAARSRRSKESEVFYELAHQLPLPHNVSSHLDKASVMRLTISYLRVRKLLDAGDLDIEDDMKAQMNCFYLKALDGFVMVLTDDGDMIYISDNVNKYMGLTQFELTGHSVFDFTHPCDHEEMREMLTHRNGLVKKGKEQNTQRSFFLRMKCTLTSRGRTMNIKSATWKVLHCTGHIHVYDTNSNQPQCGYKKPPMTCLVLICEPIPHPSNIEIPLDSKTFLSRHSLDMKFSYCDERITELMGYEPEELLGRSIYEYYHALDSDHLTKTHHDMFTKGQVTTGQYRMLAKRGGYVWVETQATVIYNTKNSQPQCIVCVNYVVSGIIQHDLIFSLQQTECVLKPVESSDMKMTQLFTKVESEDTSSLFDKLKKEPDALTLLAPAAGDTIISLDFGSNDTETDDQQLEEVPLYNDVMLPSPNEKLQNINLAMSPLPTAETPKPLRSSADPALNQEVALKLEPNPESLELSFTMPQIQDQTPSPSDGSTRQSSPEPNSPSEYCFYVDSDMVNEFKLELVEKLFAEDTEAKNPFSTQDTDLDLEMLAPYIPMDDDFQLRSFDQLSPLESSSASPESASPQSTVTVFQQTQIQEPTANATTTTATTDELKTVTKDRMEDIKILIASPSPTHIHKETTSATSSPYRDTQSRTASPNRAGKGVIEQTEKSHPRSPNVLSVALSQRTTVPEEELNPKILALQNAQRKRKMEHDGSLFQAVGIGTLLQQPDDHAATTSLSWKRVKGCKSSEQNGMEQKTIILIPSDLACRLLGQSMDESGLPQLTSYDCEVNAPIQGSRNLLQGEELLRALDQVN
Sequence of Heat shock factor protein 1 (Homo sapiens) (Q00613 whole entry, looked up): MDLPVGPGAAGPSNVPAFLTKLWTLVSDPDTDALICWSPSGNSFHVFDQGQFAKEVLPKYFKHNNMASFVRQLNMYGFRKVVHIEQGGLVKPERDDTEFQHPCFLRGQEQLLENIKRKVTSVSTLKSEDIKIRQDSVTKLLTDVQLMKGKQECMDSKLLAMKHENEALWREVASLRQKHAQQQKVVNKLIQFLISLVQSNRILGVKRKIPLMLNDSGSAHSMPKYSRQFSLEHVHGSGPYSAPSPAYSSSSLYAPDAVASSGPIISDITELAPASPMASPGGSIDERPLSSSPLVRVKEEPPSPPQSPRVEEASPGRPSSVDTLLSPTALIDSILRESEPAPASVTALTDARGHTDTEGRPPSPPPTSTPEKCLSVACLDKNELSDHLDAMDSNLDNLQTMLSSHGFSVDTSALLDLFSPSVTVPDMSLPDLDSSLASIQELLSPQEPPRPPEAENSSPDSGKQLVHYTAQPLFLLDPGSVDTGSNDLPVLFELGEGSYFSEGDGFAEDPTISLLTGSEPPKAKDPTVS
Sequence of Bile acid receptor (Homo sapiens) (Q96RI1 whole entry, looked up): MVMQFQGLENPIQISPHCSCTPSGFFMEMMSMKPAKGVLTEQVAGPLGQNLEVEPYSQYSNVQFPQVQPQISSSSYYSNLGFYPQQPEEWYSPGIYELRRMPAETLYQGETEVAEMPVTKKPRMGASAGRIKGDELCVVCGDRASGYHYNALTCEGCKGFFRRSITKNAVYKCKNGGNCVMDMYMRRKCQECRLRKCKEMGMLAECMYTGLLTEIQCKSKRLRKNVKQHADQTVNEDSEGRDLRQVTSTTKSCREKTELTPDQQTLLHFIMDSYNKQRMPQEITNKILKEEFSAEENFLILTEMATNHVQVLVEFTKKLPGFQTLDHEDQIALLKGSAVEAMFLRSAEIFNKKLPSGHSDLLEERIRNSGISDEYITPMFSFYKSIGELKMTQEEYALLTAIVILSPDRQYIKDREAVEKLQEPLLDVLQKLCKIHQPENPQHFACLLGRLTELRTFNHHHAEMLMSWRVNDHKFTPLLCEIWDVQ
Sequence of Hepatocyte nuclear factor 6 (Homo sapiens) (Q9UBC0 whole entry, looked up, the tested form may be a part): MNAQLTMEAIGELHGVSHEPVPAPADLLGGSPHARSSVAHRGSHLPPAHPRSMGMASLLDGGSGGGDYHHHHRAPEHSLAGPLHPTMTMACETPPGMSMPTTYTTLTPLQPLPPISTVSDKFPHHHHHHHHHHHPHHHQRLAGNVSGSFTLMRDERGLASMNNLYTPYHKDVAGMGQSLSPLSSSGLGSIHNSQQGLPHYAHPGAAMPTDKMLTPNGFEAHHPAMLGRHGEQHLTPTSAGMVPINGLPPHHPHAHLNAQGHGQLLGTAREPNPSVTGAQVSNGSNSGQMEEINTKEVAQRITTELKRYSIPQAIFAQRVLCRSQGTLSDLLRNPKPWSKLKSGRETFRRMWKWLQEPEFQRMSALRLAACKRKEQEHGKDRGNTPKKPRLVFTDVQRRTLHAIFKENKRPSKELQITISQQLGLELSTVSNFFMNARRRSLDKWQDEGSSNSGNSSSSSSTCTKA

As for `O=c1[nH]sc2ccccc12`, the compound was classed as inactive in test [1], in [2], in test [4], in [5], in test [7] and in test [9]. In test [10], the result was inactive. Also, the AC50 (commonly the midpoint of the concentration-response curve, whichever way the signal moves) in test [3] is 33.4 µM (active); in test [6] it was 8.86 µM (active); in [8], 52.8 µM (active).
Consider `COCC(C)OCC(C)OCC(C)O` (configuration not stated), for which the call in test [1], in [2], in test [3], in test [4], in [5] and in test [6] was inactive. In addition, the compound was classed as inactive in test [7], in [8], in test [9] and in test [10].
Consider `CCN(CC)C(=O)c1cc(S(=O)(=O)Cc2ccccc2)c(N2CCC(c3ccccc3)CC2)cc1N(CC)CCN(C)C`, for which the compound was called inactive in test [1], in test [2], in test [3], in [4], in [5] and in test [7]. Further, the compound was classed as inactive in test [8] and in test [10]. Further, the concentration at half-maximal activity (AC50) in test [6] and in [9] was 3.7 µM (active) in each case.
Regarding `CN(C)c1ccc(C(=C2C=CC(=[N+](C)C)C=C2)c2ccc(N(C)C)cc2)cc1`, the AC50 was 2.87 µM (active) in test [1]; 2.28 µM (active) in test [3]; 2.03 µM (active) in [4]; 6.63 µM (active) in [8]; 4.28 µM (active) in test [9]; 5.8 µM (active) in test [10]. Also, the result in test [2], in test [5], in test [6] and in test [7] was inactive.
`Cc1cc2c(cc1C(F)(F)F)N(C(=O)Nc1ccc(Oc3cccnc3C)nc1)CC2`: the result in [1], in [2], in test [3], in test [4], in [5] and in test [6] was inactive. In addition, the compound was classed as inactive in [7], in [8], in test [9] and in test [10].
Consider `OC12N=C(c3ccccc3)SC1Cc1cc(Cl)ccc12` (configuration not stated), for which the call in test [1], in test [2], in test [3], in test [4], in [5] and in test [6] was inactive. Besides, the outcome in test [7], in test [8] and in [9] was inactive.
Regarding `Cc1c2ccccc2c(C)c2c1ccc1ccccc12`, the results for the AC50 in test [1] and in test [4] were 6.62 µM (active) and 55.3 µM (active), respectively. Also, the compound was called inactive in test [2], in [3], in test [5], in [6], in [7] and in test [8]. In addition, the outcome in test [9] and in test [10] was inactive.
As to `COc1ccc2cc(S(=O)(=O)N[C@H](CC(=O)N[C@H](Cc3ccc(CN4[C@H](C)CCC[C@@H]4C)cc3)C(=O)N(C)C(C)C)c3ccc4c(c3)OCO4)ccc2c1`, the call in test [1], in test [2], in [4], in [5], in [7] and in test [8] was inactive. For the same compound, the result in test [10] was inactive. In addition, the values for the half-maximal activity concentration (AC50) in test [3], in test [6] and in [9] were 11 µM (active), 1.38 µM (active) and 11 µM (active), respectively.
`CC[C@H](NC(=O)c1cc(F)ccc1NS(=O)(=O)c1cccc2cccnc12)c1ccccc1`: the result in test [1], in test [2], in test [3], in [4], in test [5] and in [6] was inactive. The compound was classed as inactive in test [7], in [8] and in [9].
In the case of `CCCOC(=O)c1cc(O)c(O)c(O)c1`, the outcome in test [1], in test [2], in test [3], in [4], in test [5] and in test [7] was inactive. The result in [8], in test [9] and in test [10] was inactive. The AC50 in test [6] was 65.1 µM (active).
As to `CC/C(=C(/CC)c1ccc(O)cc1)c1ccc(O)cc1`, the AC50 was 15.4 µM (active) and 2.2 µM (active) in [1]; 11.1 µM (active) in [3]; 20 µM (active) and 18.7 µM (active) and 20.2 µM (active) in test [8]; 15.2 µM (active) [middle of 4 runs] in [9]. For the same compound, the outcome in test [1], in test [2], in [3], in [4], in test [5] and in test [6] was inactive. For the same compound, the result in test [7], in test [8] and in test [9] was inactive.
Take `O=CCCCC=O`: the call in test [1], in test [2], in [3], in test [4], in test [5] and in [6] was inactive. The call in [7], in [8], in test [9] and in [10] was inactive. Further, the AC50 in test [3] was 125 µM (active).
On to `CCCCOC(=O)CC(CC(=O)OCCCC)(OC(C)=O)C(=O)OCCCC`, for which the outcome in test [1], in [2], in test [3], in test [4], in test [5] and in test [6] was inactive. The call in [7], in test [8] and in test [10] was inactive. The AC50 in test [3] was 26.7 µM (active); in test [9], 27.2 µM (active) and 20.7 µM (active); in test [10], 26.6 µM (active).
As to `CC(C)(C)c1csc(-c2cc3cc(OCc4ccccc4CC(=O)O)ccc3o2)n1`, the compound was classed as inactive in test [1], in [2], in test [4], in test [5], in test [6] and in test [7]. The result in test [10] was inactive. In addition, the AC50 in test [3] is 33.4 µM (active); in test [8], 62.7 µM (active); in test [9], 43.8 µM (active).
Regarding `Cc1oc2c(NC(=O)c3c(Cl)cccc3Cl)cccc2c1C(C)(C)O`, the AC50 in [1] is 158 µM (active); in test [3], 26.8 µM (active); in [6], 37.8 µM (active); in [8], 177 µM (active); in [9] it was 129 µM (active); in [10] it was 6.18 µM (active). In addition, the compound was classed as inactive in [2], in test [4], in test [5] and in test [7].
For `NCc1cccc(C2CCN(C(=O)c3ccc(C#Cc4ccccc4F)o3)CC2)c1`, the compound was called inactive in [1], in test [2], in test [4], in [5], in test [6] and in test [7]. For the same compound, the AC50 in test [3] was 19.4 µM (active); in test [8] it was 17.2 µM (active); in test [9] it was 9.13 µM (active); in [10], 18 µM (active).
On to `O=c1c(-c2ccc(O)cc2)coc2cc(O)cc(O)c12`, for which the AC50 in test [1] was 10.4 µM (active) and 10.6 µM (active); in [9], 81.4 µM (active) and 137 µM (active); in [10], 43.7 µM (active). Besides, the call in test [1], in [2], in test [3], in [4], in test [5] and in test [6] was inactive. For the same compound, the result in test [7], in test [8], in test [9] and in [10] was inactive.

Values taken from PubChem BioAssay (EPA / NIEHS).
